Screening data as filed in PubChem.
GLS inh = glutaminase GLS (human) inhibition | Potency, µM (series often up to 45.5 µM), for the others: top-dose activity change, negative = inhibition, hits mostly inhibitors | GLS enzymatic activity, qHTS titration | AID 624170 | 410,000 compounds, 0.21% hits | O94925; further: on the % scale 0 is the no-effect control and ±100 the full control effect
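hKGA; 45 mM KH2PO4 pH 8.2 + 0.02% Tween-20; cpd via pin tool; 1 mM Gln soln; GluOx/HRP/Amplex Red; RT 30 min; fluor. t0 & final.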
BAZ2B inh = inhibitors of human BAZ2B bromodomain; AlphaScreen BAZ2B-H3K14Ac peptide displacement; Potency, µM (doses to about 114 µM), inactives show at the top dose activity change, negative = inhibition, most hits filed as inhibitors; Q9UIF8; 360,000 compounds, 4.4% hits; further: on the % scale 0 is the no-effect control and ±100 the full control effect; nearly all actives have a fitted effect of over 60% in size
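Complex of BAZ2B and biotin-H3K14Ac (50 nM apiece) forms over 30 min at RT, then faces library compounds up to 110 uM for another 30 min; AlphaScreen beads added, 20 min dark incubation, luminescence read.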
JMJD2A Tudor = inhibitors of human JMJD2A Tudor domain; O75164; AlphaScreen JMJD2A-Tudor / H3K4me3 peptide binding; Potency, µM (doses to about 114 µM), without a hit: at the highest dose activity change, negative = inhibition, hits mostly inhibitors; 390,000 compounds, 4.4% hits; further: on the % scale 0 is the no-effect control and ±100 the full control effect; nearly all actives have a fitted effect of over 50% in size
HP1b chromo inh = blocks HP1-beta chromodomain binding to methylated histone tails; AlphaScreen HP1-beta / biotin-H3K9me3 peptide binding; Potency, µM (doses to about 114 µM), inactives show at the highest dose activity change, negative = inhibition, most hits filed as inhibitors; 390,000 compounds, 0.56% hits; further: nearly all actives have a fitted effect of over 70% in size
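AlphaScreen: HP1-beta (50 nM) preformed 30 min with biotin-H3(1-18)K9me3 peptide (50 nM) in PBS pH 7.4, 0.01% Tween-20. Compound added for 30 min at RT, then streptavidin donor/nickel chelate acceptor beads (10 ug/mL) for 30 min.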
G9a block = blocks human histone lysine methyltransferase G9a; G9a H3K9 monomethylation, AlphaScreen, 2 h; Q96KQ7; 350,000 compounds, 8.8% hits; Potency, µM (top dose mostly 102 µM), for inactives: at the top dose activity, negative = inhibition, usual class: inhibitors; further: on the % scale 0 is the no-effect control and ±100 the full control effect; nearly all actives have a fitted effect of over 75% in size
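Enzyme 20 nM + cpd, 15 min RT; add b-H3K9 pep 500 nM / SAM 20 uM; 2 h RT; anti-H3K9me1 Ab 0.5 ug/mL + SA donor / anti-rabbit acceptor beads 20 ug/mL each, 10 min; AlphaScreen read.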
An asterisk follows results filed as active; [ ] = dose if it differs, or a comment. Shown are actives, neighbours in structure and some others; about 10% of the full set was active somewhere. The call rests on the fitted dose curve; in most records, active means well fitted curve in the direction sought with a large enough effect; inconclusive means small, poorly fitted or top-dose-only effect, or another doubt; inactive means no such curve, though single readings can be large; an effect the other way counts as inactive or inconclusive. Potency means the concentration at half of the fitted maximal effect.

Screening O=C(c1ccccc1)N1CCN(Cc2cccc(Oc3ccccc3)c2)CC1 returned GLS inh 21%, BAZ2B inh 50µM*, JMJD2A Tudor 40µM*, HP1b chromo inh -11% and G9a block 16µM*.
`Cn1c(SCC(=O)Nc2ccc3nc(SCC(=O)N4CCCC4)sc3c2)nnc1-c1ccccc1` gave GLS inh -2%, BAZ2B inh 56µM*, JMJD2A Tudor inconclusive, HP1b chromo inh 17% and G9a block inconclusive.
`CCOC(=O)/C(=N\Nc1ccccc1)S(=O)(=O)c1ccccc1` gave GLS inh 3%, BAZ2B inh -7%, JMJD2A Tudor inconclusive, HP1b chromo inh -7% and G9a block inconclusive.
`COc1ccc(N2CCN(C(=O)c3ccc(CNS(=O)(=O)c4cc(C)ccc4C)cc3)CC2)cc1` gave GLS inh 18%, BAZ2B inh inconclusive, JMJD2A Tudor inconclusive, HP1b chromo inh -15% and G9a block 32µM*.
N/C(=N/OS(=O)(=O)c1ccc([N+](=O)[O-])cc1)c1ccncc1 was read as GLS inh -9%, BAZ2B inh -5%, JMJD2A Tudor -7%, HP1b chromo inh 6% and G9a block 10µM*.
`CCN(c1ccccc1)c1cc2ccccc2c(=O)[nH]1` gave GLS inh inconclusive, BAZ2B inh -21%, JMJD2A Tudor 18µM*, HP1b chromo inh -7%[57 µM] and G9a block inconclusive.
Screening COc1ccc(N2CCN(C(=O)c3ccc(NS(=O)(=O)c4ccccc4)cc3)CC2)cc1 returned GLS inh 26%, BAZ2B inh 57%, JMJD2A Tudor -31%, HP1b chromo inh inconclusive and G9a block 20µM*.
For Cc1ccc(Nc2nc(N)nc(CSC(=S)N3CCN(c4ccccc4)CC3)n2)cc1 the results were GLS inh -7%, BAZ2B inh inconclusive, JMJD2A Tudor inconclusive, HP1b chromo inh -13% and G9a block 35µM*.
Screening COc1cccc2c1OCC(CN1CCN(Cc3ccccc3)C(CCO)C1)=C2 (stereo unspecified) returned GLS inh 5%, BAZ2B inh -16%, JMJD2A Tudor -21%, HP1b chromo inh 4% and G9a block 8%.
For COc1ccc(C(=O)CCN2CCC(C)CC2)cc1 the results were GLS inh 3%, BAZ2B inh -2%, JMJD2A Tudor 2%, HP1b chromo inh 48% and G9a block 16µM*.
Cc1ccc(/C=N/n2c(-c3ccncc3)n[nH]c2=S)o1 was read as GLS inh -21%, BAZ2B inh inconclusive, JMJD2A Tudor 7.1µM* and HP1b chromo inh 28%.
`Cc1ccc2c(c1)c1ccc3c(c1n2C)C(=O)C=CC3=O` gave GLS inh -21%, BAZ2B inh 10µM*, JMJD2A Tudor 6.3µM*, HP1b chromo inh 3.2µM* and G9a block 1.6µM*.
Screening COc1ccc2nc3cc(Cl)ccc3c(Nc3cc(CN4CCCC4)c(O)c(CN4CCCC4)c3)c2n1 returned BAZ2B inh 40µM* and G9a block inconclusive.
`CN(CCc1ccccn1)C(=O)CCC1CCCN(C(=O)c2ccccn2)C1` (stereo unspecified) gave GLS inh -2%, BAZ2B inh -14%, JMJD2A Tudor -8%, HP1b chromo inh 40% and G9a block -7%.
For Cc1cc(-c2nnc3n2N=C(c2ccc(-c4ccccc4)cc2)CS3)n[nH]1 the results were GLS inh 0%, BAZ2B inh -35%, JMJD2A Tudor -18%[11.4 µM], HP1b chromo inh 1% and G9a block inconclusive.
`COC(=O)CS(=O)(=O)c1nnc([C@H](Cc2ccccc2)NC(=O)OC(C)(C)C)o1` gave GLS inh 9%, BAZ2B inh 7%, JMJD2A Tudor 79µM*, HP1b chromo inh 4% and G9a block inconclusive.
`CC(C)(C)c1ccc(-c2nc(SCCCOc3ccccc3)n3[nH]c(=O)cc3n2)cc1` gave GLS inh -19%, BAZ2B inh 50µM*, JMJD2A Tudor 50µM*, HP1b chromo inh -21% and G9a block 5%[59 µM].
For Cc1cccc(CSc2nnc([C@@H]3CCCN3)o2)c1 the results were GLS inh 27%, BAZ2B inh 17%, JMJD2A Tudor -3% and HP1b chromo inh 57%.
Screening CCc1ccc(NC(=O)CSc2nc(-c3ccccc3Cl)nc3c2Cc2c(CO)cnc(C)c2O3)cc1 returned GLS inh -12%, BAZ2B inh -1%, JMJD2A Tudor 13%, HP1b chromo inh 24% and G9a block 10%[59 µM].
Screening CC(C)(C)c1nnc(N/N=C/c2ccccc2)n(N)c1=O returned GLS inh -5%, BAZ2B inh 5%, JMJD2A Tudor -24%, HP1b chromo inh 21% and G9a block -3%[59 µM].
C[C@@H]1CN([C@@H](C)CO)C(=O)CCCn2nncc2CO[C@@H]1CN(C)C(=O)Nc1cccc(C(F)(F)F)c1 was read as GLS inh -1%.
CC1(C)CC(=O)C2=C(C1)NC(SCC(=O)Nc1ccccc1)=C(C#N)C21CCCCC1 was read as GLS inh 2%, BAZ2B inh 0%, JMJD2A Tudor -5%, HP1b chromo inh 24% and G9a block inconclusive.
Screening CN(C)c1nc(-c2ccccc2)nc(-c2ccc(Cl)cc2)c1C#N returned GLS inh 16%, BAZ2B inh 36%, JMJD2A Tudor 1%, HP1b chromo inh 33% and G9a block -11%[12.7 µM].
`NC(=S)n1[nH]c(-c2ccccc2)c(N=Nc2ccccc2C(=O)N2CCOCC2)c1=O` gave GLS inh 16%, BAZ2B inh inconclusive, JMJD2A Tudor -27% and HP1b chromo inh -7%.
`O=C(CN1CCN(c2ccccc2)CC1)NC(=O)NCc1ccco1` gave GLS inh 0%, BAZ2B inh -12%, JMJD2A Tudor -27%, HP1b chromo inh 9% and G9a block 13%[59 µM].
COc1ccc(Nc2cc(C(=O)NCCCN(C)Cc3ccccc3)c3ccccc3n2)c(OC)c1 was read as GLS inh 19%, BAZ2B inh inconclusive, JMJD2A Tudor 32µM*, HP1b chromo inh inconclusive and G9a block inconclusive.
For Nc1ncnc2c1ncn2Cc1ccccc1 the results were GLS inh -1%, BAZ2B inh 0%, JMJD2A Tudor 9%, HP1b chromo inh 31% and G9a block -6%.
`Cc1cc2c(cc(C(=O)NCc3cccnc3)n2Cc2ccc(Cl)cc2)o1` gave GLS inh -6%, BAZ2B inh inconclusive, JMJD2A Tudor 50µM*, HP1b chromo inh -22% and G9a block inconclusive.
For CC1(OC(=O)c2cccs2)C(=O)C=C2C=C3CCCN3C=C2C1=O (stereo unspecified) the results were GLS inh 16µM*, BAZ2B inh 45µM*, JMJD2A Tudor 56µM*, HP1b chromo inh inconclusive and G9a block -37%[59 µM].
